PubChem BioAssay (NCI)
Several values for one entry are separate records, joined by “and”; a condition that tells them apart may be missing. Equal values may be shown once. This is part of a sample that, as a whole, favours compounds with a hit. Of some 83,000 tested, about 20% had one in any assay.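 Plates (96-well) were seeded with cells, treated with compound at one concentration, and incubated for 48 hours before percent growth was determined.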 A number with no mark means an inactive call. Activity calls are given as the source filed them. The calls were made as follows: active = growth percent below 10; inactive = the rest.

tested on: MDA-MB-468 breast; assay: NCI-60 one-dose screen, 48 h (100 = growth as untreated, 0 = no growth, -100 = all killed); conditions: 10 µM unless noted

SMILES | growth
C/C(=C\c1ccc([N+](=O)[O-])cc1)C(=O)O | 116%
O=c1c2c([nH]c3ccccc13)CCCC2 | 88.2% and 14.6%
CC[C@H](Nc1cc(C)nc(N)n1)c1nc2cccc(NCc3ccc(C(=O)NO)cc3)c2c(=O)n1-c1ccccc1 | -10.6% (active)
CN1NC(c2ccccc2)NN(C)C1=O | 108%
CCN1C(=O)N(CC)C2C1NN=c1s/c(=C\c3cccs3)c(=O)n12 (stereo unspecified) | 15.3%
O=C(/C=C/c1cccnc1)NCCCCC1CCCN(C(=O)c2ccccc2)C1 (stereo unspecified) | 87.9%
